Compound activity as filed in PubChem.
CYP2C9 inhib = blocks human cytochrome P450 2C9; P11712; CYP2C9 Supersomes, luciferin-H conversion, luminescence; inhibition, % at 5 µM; 20% of 96,000 active;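 active means blocking of liver enzyme CYP2C9 beyond about 50% at 5 µM, limit read from the data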
Target sequence (P11712 whole entry, looked up): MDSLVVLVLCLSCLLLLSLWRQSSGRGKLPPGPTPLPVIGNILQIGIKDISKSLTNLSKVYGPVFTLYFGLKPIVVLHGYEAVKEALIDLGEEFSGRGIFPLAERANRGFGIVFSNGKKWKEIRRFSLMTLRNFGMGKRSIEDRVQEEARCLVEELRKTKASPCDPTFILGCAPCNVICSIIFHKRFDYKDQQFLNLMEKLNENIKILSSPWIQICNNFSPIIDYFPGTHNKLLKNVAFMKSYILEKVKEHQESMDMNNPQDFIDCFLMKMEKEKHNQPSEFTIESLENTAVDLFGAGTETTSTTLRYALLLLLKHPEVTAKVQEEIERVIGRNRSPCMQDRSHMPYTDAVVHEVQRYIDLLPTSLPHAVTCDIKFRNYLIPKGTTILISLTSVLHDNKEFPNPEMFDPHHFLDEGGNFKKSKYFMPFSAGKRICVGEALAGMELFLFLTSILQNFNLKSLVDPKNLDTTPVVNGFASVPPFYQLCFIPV
CYP2C19 inh = human CYP2C19 inhibition; CYP2C19 Supersomes, luciferin-H EGE luminescence, 30 min; inhibition, % at 5 µM; 21% of 96,000 active; P33261;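 active means CYP2C19 inhibition above a set limit at 5 µM in the primary screen, cut at about 50% in these data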;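 further: plate controls were negative control wells for no effect and 2.5 mM tranylcypromine positive control for full effect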
CYP2C19 activ = increases human CYP2C19 enzyme activity | P33261 | recombinant CYP2C19, luciferin-H EGE luminescence; active compounds read high; 0 = fully inhibited enzyme, 1 = untreated enzyme | activation factor at 5 µM | 96,000 tested, under 10 active;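 active means activation factor of at least 2 at 5 µM in the primary screen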;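 further: 0 = wells with 2.5 mM tranylcypromine and 1 = vehicle-only wells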
PostGolgi ctrl = yeast control strain growth, post-Golgi counter-screen | inhibition, % at 10 µM | 5% of 98,000 active | AID 738 | efflux-deficient yeast background strain, growth absorbance A615, 16 h
CYP2C9 activ = increases human cytochrome P450 2C9 activity; 1.4% of 96,000 active; activation factor at 5 µM; recombinant CYP2C9, luciferin-H conversion, luminescence; active compounds read high; factor 1 = untreated enzyme, 0 = blocked;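 active means activation factor of 2 or more for CYP2C9 at a 5 µM dose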;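 further: 0 = sulfaphenazole-blocked wells and 1 = vehicle-only wells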
PostGolgi yeast = growth inhibition of a yeast mutant, post-Golgi transport screen; AID 739; inhibition, % at 10 µM; post-Golgi transport phenotypic cell assay; 0.9% of 98,000 active;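 further: yeast cells grown in 1536-well plates; yeast grown about 18 h at 30C before absorbance read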
* = called active by the depositor; · = no result shown. Only some compounds are listed: those with a hit (about 32% of all), similar ones and a draw of the others. Unless noted, no stated cut-off is given here; in the data, active means inhibition above about 30%; inactive means the rest.

SMILES	CYP2C9 inhib	CYP2C19 inh	CYP2C19 activ	PostGolgi ctrl	CYP2C9 activ	PostGolgi yeast
COc1ccc(OCC(=O)Nc2cccc(OC)c2)cc1	-19	71*	0.3	8	1.2	3
CCCNS(=O)(=O)c1cc(Br)cc2c1N(C(=O)CC)CC2	-58	36	0.6	34*	1.6	11
CC(C)CC(=O)OCc1cn(-c2ccccc2)nn1	5	20	0.8	7	0.9	-3
O=C(Nc1cccc(NS(=O)(=O)c2ccc(S(=O)(=O)NC3CC3)cc2)c1)c1ccccn1	97*	99*	0	5	0	-2
Cc1cc(NC(=O)COC(=O)C(Nc2ccc(C(F)(F)F)cc2Cl)C(C)C)no1 (configuration not stated)	52*	57*	0.4	59*	0.5	3
COc1ccc(C(=O)N2CC=C(c3ccccc3)CC2)cc1S(=O)(=O)N1CCOCC1	81*	86*	0.1	19	0.2	-5
COc1ccc(NC(=O)c2c(-c3ccccc3)noc2C)c(OC)c1	31	46	0.5	25	0.7	-2
CCOc1ccc(S(=O)(=O)NCC(=O)N(C)Cc2cccnc2)cc1	-2	29	0.7	11	1	-4
Cc1csc(SCc2nnc(-c3ccccc3Br)o2)n1	42	60*	0.4	4	0.6	8
CCNC(=O)NC(=O)C(C)Sc1nc2cc(C(=O)OC)ccc2c(=O)n1-c1ccccc1 (configuration not stated)	44	9	0.9	9	0.6	8
Cc1cc(C)cc(NC(=O)c2nccnc2C(=O)O)c1	18	18	0.8	4	0.8	-6
Cc1ccc(C)c(/C(O)=C2\C(=O)C(=O)N(Cc3cccnc3)C2c2cccnc2)c1 (configuration not stated)	51*	1	1	11	0.5	2
COc1ccccc1N=c1oc2cc(O)ccc2cc1C(N)=O	71*	9	0.9	4	0.3	-5
O=C(CSc1nnc(-c2cc(-c3cccs3)nc3ccccc23)o1)NC1CCCCC1	50*	8	0.9	-8	0.5	-7
Cc1cccc(NC(=O)c2ccc(-n3ccnc3)nc2)c1	98*	100*	0	2	0	20
CC(C)CCOc1ccc(-c2c(=O)n(OCc3ccc([N+](=O)[O-])cc3)c3ccccc3[n+]2[O-])cc1	32	14	0.9	13	0.7	1
CCOc1ccc(C(=O)N(CN2CCCC2=O)c2ccccc2)cc1	12	-14	1.1	14	0.9	10
Cc1ccc(S(=O)(=O)Nc2nonc2C)cc1	13	-10	1.1	6	0.9	1
CCCCOC(=O)Sc1nc2ccccc2o1	52*	58*	0.4	-6	0.5	5
CCSc1nnnn1-c1ccccc1	9	32	0.7	-7	0.9	-3
CCSc1ccc(NC(=O)c2cccnc2)cc1	12	-2	1	4	0.9	8
Cc1ccc(-c2cc3nn(-c4ccccc4)c(N)c3c(=O)o2)cc1	16	12	0.9	3	0.8	0
COc1ccc(S(=O)(=O)n2nc(OC(=O)c3cccs3)cc2N)cc1	73*	18	0.8	10	0.3	-3
COCCN=C1Sc2nc3c(C)cccc3cc2CN1Cc1ccco1	57*	30	0.7	10	0.4	-5
Cc1ccc(N2CCCCn3c2nc2c3c(=O)[nH]c(=O)n2C)cc1	12	8	0.9	17	0.9	5
SMILES	CYP2C9 inhib	CYP2C19 inh	CYP2C19 activ	PostGolgi ctrl	CYP2C9 activ	PostGolgi yeast
COc1ccc(C2C3=C(N=C4SCC(=O)N42)c2ccccc2CC3)cc1 (configuration not stated)	91*	95*	0	19	0.1	13
CCOC(=O)c1ccc(CNC(=O)c2n[nH]c(=O)c3ccccc23)o1	40	16	0.8	9	0.6	3
NC(=S)N/N=C/c1ccc(-c2cc(Cl)ccc2Cl)o1	-18	4	1	93*	1.2	19
CCCCCCSc1nc2c(c(=O)[nH]c(=O)n2C)n1C	26	19	0.8	18	0.7	-14
O=C(Nc1ccnc(-c2cccnc2)n1)c1ccccc1Cl	25	24	0.8	5	0.8	-2
O=C(C1CC1)N1CCc2cc(S(=O)(=O)NC3CCN(Cc4ccccc4)CC3)ccc21	2	9	0.9	1	1	3
Cc1cc(=O)oc2cc(OCC(=O)OCC(=O)NCc3ccc4c(c3)OCO4)ccc12	-63	39	0.6	11	1.6	0
COc1ccccc1NC(=O)CN1CCN(CC(=O)Nc2cc(NC(C)=O)ccc2OC)CC1	24	41	0.6	3	0.8	-1
COc1ccc(NC(=O)CSc2nc(C)cc(C)n2)cc1	-3	87*	0.1	3	1	11
c1cc(-c2noc(CCC3CCCC3)n2)ccn1	96*	99*	0	8	0	-8
O=C(COC(=O)c1ccc(Br)o1)NCC1CCCO1 (configuration not stated)	5	3	1	10	0.9	-5
COc1cccc(/C(O)=C2\C(=O)C(=O)N(c3ccccn3)C2c2ccccc2OC)c1 (configuration not stated)	15	17	0.8	-1	0.9	-7
O=C(Nc1ccccc1Cl)c1cccc(NS(=O)(=O)c2ccccc2)c1	75*	89*	0.1	20	0.2	-11
CCC(=O)c1ccc(OCCN2CCOCC2)cc1	-10	-4	1	7	1.1	2
COc1ccc(-c2nc(C#N)c(NC(C)C)o2)cc1	-1	86*	0.1	10	1	-2
Cc1sc2nc(C(C)Nc3ccccc3N3CCOCC3)[nH]c(=O)c2c1C (configuration not stated)	54*	35	0.7	11	0.5	-16
COc1cccc(OCc2nnc(SCC(=O)OCc3ccccc3)o2)c1	62*	76*	0.2	5	0.4	1
Cc1ccc(OCC(O)Cn2c(NCCc3ccccc3)nc3c2c(=O)[nH]c(=O)n3C)cc1 (configuration not stated)	42	51*	0.5	5	0.6	-1
COc1cc2c(cc1OC)C(c1ccccc1)N(C(=O)c1ccco1)CC2 (configuration not stated)	82*	94*	0.1	28	0.2	0
O=C(CS(=O)(=O)c1c[nH]c2ccccc12)NC1CCCCC1	-66	51*	0.5	1	1.7	4
O=C(NC1CC2CCCC(C1)N2S(=O)(=O)c1ccccc1)C1CCCCC1 (configuration not stated)	60*	27	0.7	-4	0.4	-20
CCOC(=O)CNS(=O)(=O)c1ccc(C(=O)O)cc1	5	2	1	22	1	-19
